BoNT F protease: blocks Botulinum neurotoxin F light chain protease; Multiplex microsphere protease cleavage assay, flow cytometry; inhibition, % at 10 µM; 360,000 tested, 0.22% active; AID 588497; in the data active = inhibition above about 35%, passing the limit was not always enough; inconclusive = no clear call, values can overlap the other calls; note: plate controls were buffer without enzyme for full effect and enzyme alone for no effect
SARS 3CLpro inh: SARS-CoV 3CLpro protease inhibition; recombinant SARS-CoV 3CLpro, quenched FRET peptide cleavage; 290,000 tested, 0.14% active; inhibition, % at 6 µM; P0C6X7; in the data active = inhibition above about 12%
BoNT A protease: BoNT A light chain protease inhibition | multiplex microsphere protease substrate cleavage, flow cytometry | inhibition, % at 10 µM | 360,000 tested, 0.17% active | AID 588499; note: plate controls were buffer without enzyme for full effect and enzyme alone for no effect
Anthrax LF prot: blocks Bacillus anthracis lethal factor protease; P15917; multiplex microsphere protease cleavage assay, LF; inhibition, % at 10 µM; 360,000 tested, 0.12% active; note: plate controls were buffer without enzyme for full effect and enzyme alone for no effect
Target sequence (P15917 whole entry, looked up): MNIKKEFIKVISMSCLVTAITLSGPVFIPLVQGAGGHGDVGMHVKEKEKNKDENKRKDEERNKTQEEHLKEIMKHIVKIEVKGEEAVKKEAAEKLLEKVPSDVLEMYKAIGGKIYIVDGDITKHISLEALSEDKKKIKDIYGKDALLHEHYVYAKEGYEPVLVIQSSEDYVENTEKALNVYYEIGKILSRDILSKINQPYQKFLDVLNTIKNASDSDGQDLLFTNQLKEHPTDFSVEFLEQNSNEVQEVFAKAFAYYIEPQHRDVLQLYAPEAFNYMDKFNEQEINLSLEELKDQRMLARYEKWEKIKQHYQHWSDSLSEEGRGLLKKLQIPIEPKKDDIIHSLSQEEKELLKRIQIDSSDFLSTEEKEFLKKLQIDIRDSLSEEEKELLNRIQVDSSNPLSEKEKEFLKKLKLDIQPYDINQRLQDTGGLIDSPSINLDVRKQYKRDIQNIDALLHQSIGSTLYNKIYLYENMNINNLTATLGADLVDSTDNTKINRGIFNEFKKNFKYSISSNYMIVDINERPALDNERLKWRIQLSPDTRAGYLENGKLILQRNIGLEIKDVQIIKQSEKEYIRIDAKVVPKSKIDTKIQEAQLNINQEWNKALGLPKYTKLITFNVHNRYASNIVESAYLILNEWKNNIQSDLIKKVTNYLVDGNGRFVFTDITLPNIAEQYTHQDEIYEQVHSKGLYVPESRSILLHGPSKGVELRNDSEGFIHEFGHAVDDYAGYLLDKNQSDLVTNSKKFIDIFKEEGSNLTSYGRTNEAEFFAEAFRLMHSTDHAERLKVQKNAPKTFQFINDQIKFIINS
Bead autofluor: flagged as autofluorescent in microsphere protease counterscreen; 360,000 tested, 3.1% active; compound autofluorescence counterscreen, microsphere flow cytometry; active compounds read high; fluorescence intensity (concentration not given with the values); AID 624483; in the data active = fluorescence intensity above about 16000; inconclusive = no clear call, values can overlap the other calls
CCHFV vOTU inh: blocks the CCHF virus ovarian tumor domain protease | 370,000 tested, 0.55% active | inhibition, % at 11.5 µM | CCHFV vOTU protease, Pep-AMC fluorescence; in the data active = inhibition above about 30%; note: 0% = vehicle wells with enzyme and 100% = no enzyme wells
* marks the source's active call; other numbers are inactive results; ? = inconclusive; · = not tested or not shown. In the library only some 3.9% were active in any assay of this set; here they are far more common. Cut-off read from the data, not from the text of the source, unless noted: active = inhibition above about 30%; inconclusive = no clear call, values can overlap the other calls; inactive = below that.

SMILES	BoNT F protease	SARS 3CLpro inh	BoNT A protease	Anthrax LF prot	Bead autofluor	CCHFV vOTU inh
O=C(OCc1cn(Cc2c(F)cccc2F)nn1)N1CCOCC1	·	·	·	·	·	-7
CCc1ccc(C=NN2CCN(Cc3ccc(C)cc3C)CC2)cc1	·	·	·	·	·	3
O=C(O)/C(=C\c1ccco1)NC(=O)c1cccc2ccccc12	10	2	8	-1	20299*	9
O=C(CSc1ccccc1C(=O)O)Nc1cccc(C(=O)O)c1	3	0	?	0	21124*	-6
Cc1ccnc(NC(=O)c2ccc3c(c2)OCO3)c1	-6	2	-1	-2	3516	-16
O=C(Nc1cccc2ncccc12)c1ccc(-c2ccc(Br)cc2)o1	7	3	6	-20	20512*	9
Cc1cc(N2CCCC2)c(C)cc1C=O	-17	0	2	-4	22088*	4
Cc1ccc(C(=O)Nc2ccc(S(=O)(=O)N3CCc4ccccc43)cc2)o1	-3	3	?	-7	23775*	0
CCOC(=O)Nc1ccc2c(C)cc(=O)oc2c1	-5	-2	-2	-4	16452*	-93
COc1ccccc1OCC(=O)Nc1ccncc1	?	-3	3	-8	3929	7
O=C1Nc2cc(Cl)ccc2C1(N1CCNCC1)C(F)(F)F (centres undefined)	-1	1	2	-7	18877*	-3
CCOC(=O)CC[C@H]1CC[C@]2(CCCN(C(=O)c3ccno3)C2)O1	·	·	·	·	·	5
COc1ccc(NC(=O)CN(C)C(C)C(=O)N2CCCCC2)cc1 (centres undefined)	5	5	1	-3	21556*	3
COc1ccc(Cn2c(=O)oc3ccccc32)cc1OC	-4	·	-1	-6	3084	-5
Cc1ccc(O)c(C(=O)c2cnc3c(c2)CN(C)C(=O)N3)c1	6	3	3	-4	21945*	-9
Cc1nnc(SCc2ccccc2F)n1NCc1cccs1	1	-5	4	2	22098*	-8
Cc1ccccc1Cn1cc(CN2[C@H](Cc3ccccc3)COc3cc(Br)ccc3S2(=O)=O)nn1	·	·	·	·	·	2
Cc1ccc(OC(=O)c2ccc(N3CCOCC3)c([N+](=O)[O-])c2)cc1	3	-2	3	-5	19491*	12
O=C(NC1CCCCC1)C(c1ccco1)N(C(=O)C(F)(F)F)C1CC1 (centres undefined)	12	2	1	-3	4335	-5
COc1ccc(C2CC(=O)C(c3ccc(Br)cc3)=CN2Cc2ccccc2)cc1 (centres undefined)	·	·	·	·	·	2
CCC(NC(=O)OC(C)(C)C)C(=O)Oc1ccc2c3c(c(=O)oc2c1)CCC3 (centres undefined)	-4	2	-1	-5	17288*	-318
COc1ccccc1CNC(=O)c1ccccc1N	7	3	-1	0	11136	·
O=C(c1cccc2c1-c1ccccc1/C2=N/O)N1CCCCC1	-3	2	?	3	20508*	2
O=c1oc2ccccc2cc1-c1nc2c(s1)CCCC2	6	2	?	7	23234*	-96
C[C@@H]1[C@H](O)[C@@H](C)/C=C/C=C/C=C/C=C/C=C/C=C/C=C/[C@H](OC2O[C@H](C)[C@@H](O)[C@H](N)[C@@H]2O)C[C@@H]2O[C@](O)(C[C@@H](O)C[C@@H](O)[C@H](O)CC[C@@H](O)C[C@@H](O)CC(=O)O[C@H]1C)C[C@H](O)[C@H]2C(=O)O (some centres undefined)	·	·	·	·	·	-7
SMILES	BoNT F protease	SARS 3CLpro inh	BoNT A protease	Anthrax LF prot	Bead autofluor	CCHFV vOTU inh
O=C(NNC(=O)c1ccc(SCC2CCCO2)c([N+](=O)[O-])c1)c1ccc(Cl)c([N+](=O)[O-])c1 (centres undefined)	5	-2	6	-1	21281*	13
Cc1cc(C(=O)NC(C)c2ccc3c(c2)OCO3)cs1 (centres undefined)	-7	0	?	2	22313*	-7
Cn1cccc1C(=O)N1CCN(S(=O)(=O)c2ccc(F)cc2)CC1	·	·	·	·	·	1
Clc1ccc(-c2nnc(-c3ccc(Br)o3)o2)c(Cl)c1	2	-3	1	1	22190*	-15
CCOC(=O)CSc1nc2ccccc2n1CC(=O)NC(C)(C)C	-4	2	-3	-1	21055*	-18
Cc1ccc(C)c(-n2c(-c3ccc4c(c3)OCO4)n[nH]c2=S)c1	1	-10	?	-1	23573*	-3
Cc1csc(NC(=O)C2CCC(C)(C(=O)O)C2(C)C)n1 (centres undefined)	-4	4	-3	-1	20359*	-9
CC1(c2ccc3ccccc3c2)NC(=O)N(CC(=O)NCc2cccs2)C1=O (centres undefined)	-4	5	0	-1	2281	6
COc1cccc(N2CCN(CC(=O)NCc3ccccc3C)CC2)c1	·	·	·	·	·	-1
COc1ccc([C@H]2OC(=O)C[C@@H]2C(=O)N2CCN(c3ccccc3F)CC2)cc1OC	·	·	·	·	·	-1
CC(C)Sc1nnc([C@@H](N)Cc2ccccc2)o1	0	6	0	2	16323*	-2
O=C(Nc1ccc2c(c1)oc1ccccc12)c1cccnc1	-10	7	-1	0	3064	-3
CN1CCc2nc3sc(C#N)c(N)c3c(-c3cccs3)c2C1	-12	-4	15	-1	19864*	12
CC(C)(C)c1ccc(-c2nnc3n2N=C(c2ccc(Cl)cc2)CS3)cc1	·	·	·	·	·	4
Cc1ccccc1CN1CCN(Cc2ccccc2C(F)(F)F)CC1	2	6	?	-6	20858*	11
O=C(NCc1n[nH]c(=S)n1Cc1ccccc1)c1ccccc1	2	0	0	-4	4204	-6
O=C(N/N=C/C(Br)=C\c1ccccc1)c1n[nH]c2c1CCC2	-7	-7	-5	-3	25111*	1
Cc1ccccc1OCCCN1CCC(C(O)(c2ccccc2)c2ccccc2)CC1	·	·	·	·	·	10
Cc1ccc(-n2c(Cc3ccccc3)n[nH]c2=S)cc1	4	0	2	0	22337*	2
COC(=O)[C@]12C[C@H](CC(=O)N3CCCCC3)C(=O)N(Cc3ccccc3)C1=C[C@H](C1CCCC1)O[C@@H]2C	·	·	·	·	·	3
Cc1nc2scc(C)n2c(=O)c1S(=O)(=O)Nc1ccc(N2CCOCC2)c(Cl)c1	2	5	0	2	5528	0
COC(=O)C[C@@H]1CC[C@H]2[C@@H](COc3ccc(NC(=O)Nc4ccccc4)cc3C(=O)N2C)O1	·	·	·	·	·	2
Cc1[nH]n(-c2ccccc2)c(=O)c1C(c1ccc([N+](=O)[O-])cc1)c1c(C)[nH]n(-c2ccccc2)c1=O	1	-5	1	0	2358	·
CC(NC(=O)c1ccc(CS(=O)(=O)c2ccc(Cl)cc2)o1)c1ccc2c(c1)OCCO2 (centres undefined)	-2	3	-1	-1	20032*	5

Screening results deposited in PubChem by several laboratories.
